Laboratory results: PubChem BioAssay (NCATS)
Results filed as inconclusive are left out. Where a call stands in place of a potency, no number is given. The source made the active and inactive calls. The call rests on the fitted dose curve; in most records, active means well fitted curve in the direction sought with a large enough effect; inconclusive means small, poorly fitted or top-dose-only effect, or another doubt; inactive means no such curve, though single readings can be large; an effect the other way counts as inactive or inconclusive.

Assays:
[1] = MultiTox-Fluor Cytotoxicity Assay - LYMP1-001 - Dead Cells (AID 946);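 further: cells exposed to compound for 16 h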; further: potency means the concentration at half of the fitted maximal effect
In short: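 Seed 2500 LYMP1-001 cells/well, incubate 5 hr at 37 C; add compound, 16 hr at 37 C; add MultiTox-Fluor reagent, 60 min RT; read dead-cell fluorescence Ex/Em=485/520. Normalize to DMSO and 15 uM tetraoctylammonium bromide.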

[2] = MultiTox-Fluor Cytotoxicity Assay - LYMP1-001 - Live Cells (AID 947)
[3] = Cell Viability - LYMP1-002 - Assay at 16 hr (AID 948); further: potency means the concentration at half of the fitted maximal effect
In short: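 LYMP1-002 human lymphoblastoid cells, 2500/well, were treated with compounds for 16 hr at 37 C in complete medium. Viability was read as intracellular ATP by CellTiter-Glo luminescence, and AC50 was derived from a Hill fit to concentration-response data.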

[4] = MultiTox-Fluor Cytotoxicity Assay - LYMP1-002 - Dead Cells (AID 960); further: nearly all actives have a fitted effect of over 60% in size; further: potency means the concentration at half of the fitted maximal effect
In short: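 Concentration-dependent increases in membrane-leaked protease activity are quantified in LYMP1-002 cells after 16 hr treatment; values are normalized against DMSO and tetraoctylammonium bromide (15 uM) controls and AC50 derived by Hill modeling.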

[5] = MultiTox-Fluor Cytotoxicity Assay - LYMP1-003 - Live Cells (AID 962);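 further: cells exposed to compound for 16 hours at 37 °C; cytotoxic hits lower the live-cell protease signal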
In short: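 Human lymphoblastoid line LYMP1-003 in complete culture medium, treated 16 hr with titrated compounds. Viable cells quantified via cell-permeant GF-AFC substrate fluorescence; AC50 derived by Hill fitting.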

[6] = Cell Viability - LYMP1-003 - Assay at 24 hr (AID 963); further: potency means the concentration at half of the fitted maximal effect
In short: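 The lymphoblastoid line was treated with titrated compounds for 24 hours, and viable cell number estimated from luciferase-based ATP luminescence.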

[7] = Cell Viability - LYMP1-003 - Assay at 40 hr (AID 964); further: nearly all actives have a fitted effect of over 60% in size; further: potency means the concentration at half of the fitted maximal effect
In short: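 Acute toxicity is scored as a concentration-dependent loss of intracellular ATP in LYMP1-003 cells (2500/well, complete medium) after 40 hr at 37 C, measured by CellTiter-Glo luminescence; AC50 values derive from standard Hill modelling.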

[8] = Cell Viability - LYMP2-003 (AID 965);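 further: cells exposed to compounds for 24 h before reading; nearly all actives have a fitted effect of over 50% in size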; further: potency means the concentration at half of the fitted maximal effect
In short: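 Human lymphoblastoid LYMP2-003 cells, 2500/well, exposed to compounds for 24 h at 37 C in complete medium. Viability read as intracellular ATP by CellTiter-Glo luminescence; AC50 from Hill-equation fits of qHTS concentration-response data.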

[9] = Cell Viability - LYMP2-004 (AID 966); further: nearly all actives have a fitted effect of over 65% in size; further: potency means the concentration at half of the fitted maximal effect
In short: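 Viable-cell number estimated from ATP luminescence (CellTiter-Glo) in 2500 human lymphoblastoid cells/well after 24 hr at 37 C with compound. AC50 fitted to the standard Hill equation.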

[10] = Cell Viability - LYMP2-005 (AID 967); further: potency means the concentration at half of the fitted maximal effect
In short: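 Human lymphoblastoid LYMP2-005 cells, 2,500 per well in complete medium, rested 5 h at 37C then compound-treated 24 h at 37C. Intracellular ATP read by CellTiter-Glo luminescence after 30 min at room temperature; AC50 from Hill-equation fits of concentration-response data.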

[11] = Cell Viability - LYMP2-009 (AID 968); further: nearly all actives have a fitted effect of over 55% in size; further: potency means the concentration at half of the fitted maximal effect
[12] = Cell Viability - LYMP2-011 (AID 969); further: nearly all actives have a fitted effect of over 60% in size; further: potency means the concentration at half of the fitted maximal effect
In short: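 Cells seeded at 2500 per well rest 5 hr before compound addition, then incubate 24 hr at 37 C. CellTiter-Glo reagent is added for 30 min at room temperature before luminescence detection.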

[13] = Cell Viability - LYMP2-013 (AID 970); further: nearly all actives have a fitted effect of over 55% in size; further: potency means the concentration at half of the fitted maximal effect
In short: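 In complete culture medium, human lymphoblastoid cells were dosed for 24 hr at 37 C, with tetraoctylammonium bromide (6.4pM to 92 uM) as positive control. Viability reflects luciferase-based ATP signal; AC50 derived from concentration-response curves.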

Structure (SMILES) | Potency [1] | outcome [2] | Potency [3] | Potency [4] | outcome [5] | Potency [6] | Potency [7] | Potency [8] | Potency [9] | Potency [10] | Potency [11] | Potency [12] | Potency [13]
CC(C)(C)CC(C)(C)c1ccc(OCCO)cc1 | inactive | inactive | inactive | inactive | inactive | inactive | inactive | inactive | inactive | inactive | inactive | inactive | inactive
O=P(O)(O)O | inactive | inactive | inactive | inactive | inactive | inactive | inactive | inactive | inactive | – | inactive | inactive | inactive
Cc1ccc(S(=O)(=O)O)cc1C | inactive | inactive | inactive | inactive | inactive | inactive | inactive | inactive | inactive | inactive | inactive | inactive | inactive
CC/C=C\C/C=C\C/C=C\CCCCCCCC(=O)O | inactive | – | inactive | inactive | inactive | inactive | – | 39.8 µM (active) | – | – | 50.1 µM (active) | – | –
OCC(O)CO | inactive | inactive | inactive | inactive | inactive | inactive | inactive | inactive | inactive | inactive | inactive | inactive | inactive
Oc1ccc(/C=C/c2cc(O)cc(O)c2)cc1 | inactive | inactive | inactive | inactive | inactive | inactive | – | inactive | inactive | – | inactive | inactive | inactive
CC[C@H]1OC(=O)[C@H](C)[C@@H](O[C@H]2C[C@@](C)(OC)[C@@H](O)[C@H](C)O2)[C@H](C)[C@@H](O[C@@H]2O[C@H](C)C[C@H](N(C)C)[C@H]2O)[C@](C)(O)C[C@@H](C)CN(C)[C@H](C)[C@@H](O)[C@]1(C)O | inactive | inactive | inactive | inactive | inactive | inactive | inactive | inactive | inactive | inactive | inactive | inactive | inactive
Oc1cccc(O)c1O | inactive | inactive | inactive | inactive | inactive | inactive | – | – | – | inactive | – | inactive | inactive
[O-][N+](=Nc1ccccc1)c1ccccc1 | inactive | inactive | inactive | inactive | inactive | inactive | inactive | – | inactive | inactive | inactive | inactive | inactive
COC(=O)c1ccccc1O | inactive | inactive | inactive | inactive | inactive | inactive | inactive | inactive | inactive | inactive | inactive | inactive | inactive
C[C@H]1O[C@@H](O[C@H]2[C@@H](O)C[C@H](O[C@H]3[C@@H](O)C[C@H](O[C@H]4CC[C@@]5(C)[C@H](CC[C@@H]6[C@@H]5C[C@@H](O)[C@]5(C)[C@@H](C7=CC(=O)OC7)CC[C@]65O)C4)O[C@@H]3C)O[C@@H]2C)C[C@H](O)[C@@H]1O | 0.794 µM (active) | – | 0.199 µM (active) | – | – | 0.251 µM (active) | 0.158 µM (active) | – | – | – | – | – | –
CO | inactive | inactive | inactive | inactive | inactive | inactive | inactive | inactive | inactive | inactive | inactive | inactive | inactive
O.O.O.O.O.O.O.O=S(=O)([O-])[O-].[Co+2] | inactive | inactive | inactive | – | inactive | inactive | – | inactive | – | – | – | – | inactive
CC1=CC(=O)NS(=O)(=O)O1 | inactive | inactive | inactive | inactive | inactive | inactive | inactive | inactive | inactive | – | inactive | inactive | inactive
C[C@H](CCC(=O)O)[C@H]1CC[C@H]2[C@@H]3[C@H](O)C[C@@H]4C[C@H](O)CC[C@]4(C)[C@H]3C[C@H](O)[C@]12C | inactive | inactive | inactive | inactive | inactive | inactive | inactive | inactive | inactive | inactive | inactive | inactive | inactive
C/C=C/C=C/C(=O)O | inactive | inactive | inactive | inactive | inactive | inactive | inactive | inactive | inactive | inactive | inactive | inactive | inactive
CO/N=C(/C(=O)N[C@@H]1C(=O)N2C(C(=O)O)=C(COC(N)=O)CS[C@H]12)c1ccco1 | inactive | inactive | inactive | – | inactive | inactive | inactive | inactive | inactive | inactive | inactive | inactive | inactive
C=C1C(CCl)(CCl)C2(Cl)C(Cl)C(Cl)C1(Cl)C2(Cl)Cl (centres undefined) | 50.1 µM (active) | – | 50.1 µM (active) | 31.6 µM (active) | inactive | 50.1 µM (active) | – | 50.1 µM (active) | 39.8 µM (active) | – | 39.8 µM (active) | 50.1 µM (active) | 50.1 µM (active)
O=c1n(CC2CO2)c(=O)n(CC2CO2)c(=O)n1CC1CO1 (centres undefined) | – | inactive | 39.8 µM (active) | – | inactive | 39.8 µM (active) | 15.8 µM (active) | 31.6 µM (active) | – | 20 µM (active) | 39.8 µM (active) | 39.8 µM (active) | 50.1 µM (active)
CC(C)O | inactive | inactive | inactive | inactive | inactive | inactive | inactive | inactive | inactive | inactive | inactive | inactive | inactive
NCCN | inactive | inactive | inactive | inactive | inactive | inactive | inactive | inactive | inactive | inactive | inactive | inactive | inactive
CC1=CCC2CC1C2(C)C (centres undefined) | inactive | inactive | inactive | inactive | inactive | inactive | inactive | inactive | inactive | inactive | inactive | inactive | inactive
